# Source: PubChem BioAssay (NCATS)
# Several values for one entry are separate records, joined by “and”; a condition that tells them apart may be missing. Identical values can stand only once. Inconclusive results are not listed. Entries that show only a call come without a potency. Unmarked numbers belong to inactive results. Activity calls are given as the source filed them. The call rests on the fitted dose curve; in most records, active means well fitted curve in the direction sought with a large enough effect; inconclusive means small, poorly fitted or top-dose-only effect, or another doubt; inactive means no such curve, though single readings can be large; an effect the other way counts as inactive or inconclusive.
# Columns and labels:
# [1] = Viability qHTS for spleen associated tyrosine kinase inhibitor (SYKi) naive MV4-11 cells (AID 1963823); further: nearly all actives have a fitted effect of over 40% in size
# Outline: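 Viability of MV4-11 AML cells lacking prior SYK inhibitor exposure is scored by CellTiter-Glo luminescence following 72 hr compound incubation at 37 C, 5% CO2, seeded at 500 cells per well.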
# [2] = Viability qHTS for spleen associated tyrosine kinase inhibitor (SYKi) drug resistant MV4-11 cells (AID 1963824); further: nearly all actives have a fitted effect of over 35% in size
# Outline: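 SYK inhibitor-resistant MV4-11 AML cells, 500 per well, added to predispensed compounds and incubated 72 hr at 37 C, 5% CO2. Viability measured by CellTiter-Glo luminescence after 10 min at room temperature.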
# [3] = Quantitative highthroughput screen to assess conditional lethalithy of NOMO1 cells grown in RPMI1640 with untreated serum (RPMI+s) (AID 1963876); further: nearly all actives have a fitted effect of over 35% in size
# Outline: (§1)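 Each medium arm—HPLM with 10% dialyzed FBS, or RPMI1640 with 5 mM glucose and 10% untreated or dialyzed FBS—was screened against an 11-point, 3-fold compound titration for 48 h at 37 °C, with CellTiter-Glo luminescence as endpoint.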
# [4] = Quantitative highthroughput screen to assess conditional lethalithy of NOMO1 cells grown in RPMI1640 with dialyzed fetal bovine serum (RPMI+ds) (AID 1963877); further: nearly all actives have a fitted effect of over 30% in size; on Viability: series mostly up to about 46 µM
# Outline: as §1
# [5] = Quantitative highthroughput screen to assess conditional lethalithy of NOMO1 cells grown in Human Plasma-Like Medium with dialyzed fetal bovine serum (HPLM+ds) (AID 1963878); further: nearly all actives have a fitted effect of over 35% in size
# Outline: as §1
# [6] = Quantitative highthroughput screen to assess conditional lethalithy of P12 Ichikawa cells grown in Human Plasma-Like Medium with dialyzed fetal bovine serum (HPLM+ds) (AID 1963879); details: Potency: viability; further: nearly all actives have a fitted effect of over 35% in size; on Viability: series mostly up to about 46 µM
# Outline: as §1
# [7] = Quantitative highthroughput screen to assess conditional lethalithy of P12 Ichikawa cells grown in RPMI1640 with dialyzed fetal bovine serum (RPMI+ds) (AID 1963880); details: Potency: P12-Ichikawa viability; further: nearly all actives have a fitted effect of over 35% in size
# Outline: as §1
# [8] = Quantitative highthroughput screen to assess conditional lethalithy of P12 Ichikawa cells grown in RPMI1640 with untreated serum (RPMI+s) (AID 1963881); details: Potency: viability; further: nearly all actives have a fitted effect of over 35% in size; on Viability: series mostly up to about 46 µM
# Outline: as §1
# [9] = Quantitative highthroughput screen to assess conditional lethalithy of SEM cells grown in Human Plasma-Like Medium with dialyzed fetal bovine serum (HPLM+ds) (AID 1963882); further: nearly all actives have a fitted effect of over 35% in size; on Viability: series mostly up to about 46 µM
# Outline: as §1
# [10] = Quantitative highthroughput screen to assess conditional lethalithy of SEM cells grown in RPMI1640 with unreated serum (RPMI+s) (AID 1963883); further: nearly all actives have a fitted effect of over 35% in size
# Outline: as §1
# [11] = Quantitative highthroughput screen to assess conditional lethalithy of SEM cells grown in RPMI1640 with dialyzed fetal bovine serum (RPMI+ds) (AID 1963884); further: nearly all actives have a fitted effect of over 35% in size; on Viability: series mostly up to about 46 µM
# Outline: as §1
# [12] = Cellular viability qHTS for adrenocortical cancer (ACC) cell line SW-13 (AID 1963989); details: SW-13 ACC cells viability, CellTiter-Glo, 48 h; activity (max response): active compounds read low; further: nearly all actives have a fitted effect of over 65% in size;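 on activity (max response): cells grown in serum-free medium with ITS supplement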
# Outline: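 Compound titrations (up to 46 uM final, in DMSO) were applied to SW-13 cells for 48 h at 37C/5% CO2. Reading used CellTiter-Glo after 20 min at room temperature; fitted curves yielded IC50 and efficacy.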
# [13] = Cellular viability qHTS for adrenocortical cancer (ACC) cell line NCI-H295R (AID 1963990); further: nearly all actives have a fitted effect of over 60% in size
# Outline: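 Readout: CellTiter-Glo luminescence, 20 min RT. Exposure: 48 h, 37C/5% CO2. Cells: NCI-H295R, ITS-DMEM serum-free. Range: up to 46 uM. Analysis: 4PL fit, IC50 plus efficacy.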
# Potency means the concentration at half of the fitted maximal effect.
SMILES,Potency [1],Potency [2],Potency [3],Potency [4],Potency [5],Potency [6],Potency [7],Potency [8],Potency [9],Potency [10],Potency [11],activity (max response) [12],Potency [13],viability (% of control) [1],"viability, % of control [2]","activity change, negative = viability loss [13]",Potency [12]
COc1nc(C)cnc1NS(=O)(=O)c1cccnc1-c1ccc(-c2nnco2)cc1,inactive,inactive,inactive,inactive,inactive,inactive,inactive,inactive,inactive,inactive,inactive,3.93%,inactive,–,–,–,–
Oc1ccc(-c2nc(-c3ccc(F)cc3)c(-c3ccncc3)[nH]2)cc1,9.34 µM (active),8.33 µM (active),10500 nM (active),13200 nM (active),3720 nM (active),5260 nM (active),13200 nM (active),16600 nM (active),662 nM (active),469 nM (active),372 nM (active),–,inactive,–,–,–,–
Cn1cnc2c(F)c(Nc3ccc(Br)cc3Cl)c(C(=O)NOCCO)cc21,0.296 µM (active),668 nM (active) and 164 nM (active) and 468 nM (active),590 nM (active),296 nM (active),296 nM (active),662 nM (active),743 nM (active),662 nM (active),662 nM (active),469 nM (active),469 nM (active),–,inactive,–,–,–,–
Nc1ncnc2nc(-c3ccc(N4CCOCC4)nc3)cc(-c3cccc(Br)c3)c12,4.68 µM (active),8.33 µM (active),inactive,inactive,inactive,inactive,inactive,inactive,inactive,inactive,inactive,-17.8%,inactive,–,–,–,–
O=C1CCc2ccc(OCCCCN3CCN(c4cccc(Cl)c4Cl)CC3)cc2N1,10.5 µM (active),9.34 µM (active),inactive,inactive,inactive,inactive,inactive,inactive,inactive,inactive,–,–,inactive,–,–,–,–
O=P(O)(O)C(O)(Cn1ccnc1)P(=O)(O)O,–,–,inactive,inactive,inactive,inactive,inactive,inactive,inactive,inactive,inactive,-1.67%,–,79.2% [at 4.97 µM],89.7% [at 4.97 µM],-3.44% [at 3.81 µM],–
Cc1cc(Nc2ncnc3ccc(-c4ccc(CNCCS(C)(=O)=O)o4)cc23)ccc1Oc1ccn2ncnc2c1,11.8 µM (active),11.6 µM (active) and 18.6 µM (active),935 nM (active),1180 nM (active),209 nM (active),209 nM (active),743 nM (active),1180 nM (active),590 nM (active),93.5 nM (active),332 nM (active),–,inactive,–,–,–,–
O=C(NCc1ccccc1)c1csc(Nc2ccncn2)n1,4.68 µM (active),4.17 µM (active) and 20.6 µM (active),3320 nM (active),3720 nM (active),2350 nM (active),6620 nM (active),3720 nM (active),3320 nM (active),1660 nM (active),833 nM (active),1660 nM (active),–,31600 nM (active),–,–,–,25100 nM (active)
Cc1cc2cc3c(C)cc(=O)oc3c(C)c2o1,inactive,inactive,inactive,inactive,inactive,inactive,inactive,inactive,inactive,inactive,–,0.204% and 7.11%,inactive,–,–,–,–
CC(C)C[C@H](NC(=O)[C@@H](NC(=O)c1cccc(-c2ccccc2)n1)[C@@H](C)O)B(O)O,14.6 nM (active) and 25.7 nM (active),0.0204 µM (active),74.3 nM (active),105 nM (active),66.2 nM (active),52.6 nM (active),59 nM (active),37.2 nM (active),14.8 nM (active),13.2 nM (active),14.8 nM (active),–,180 nM (active),–,–,–,285 nM (active)
CC[C@H](C=C[C@@H](C)[C@H]1CC[C@H]2[C@@H]3CC=C4C[C@@H](O)CC[C@]4(C)[C@@H]3CC[C@]12C)C(C)C,inactive,inactive,inactive,inactive,7240 nM (active),inactive,inactive,inactive,inactive,inactive,–,10.2%,inactive,–,–,–,–
NC[C@H](O)c1ccc(O)c(O)c1,inactive,inactive,inactive,inactive,inactive,inactive,inactive,inactive,inactive,inactive,inactive,-12.7% and 7.51%,inactive,–,–,–,–
